# The full list was thinned out, with hits kept by preference.
# KDM5B inhibitor – inhibitors of human KDM5B histone demethylase; Q9UGL1; KDM5B demethylase, FDH-coupled NADH fluorescence (FDH is formaldehyde dehydrogenase); Potency, µM (highest dose often 57.7 µM), most hits filed as inhibitors; 220,000 tested, 2.6% active; AID 1347165; active means well fitted inhibition curve with a large enough effect; further: 0% is about no effect; nearly all actives have a fitted effect of over 70% in size
#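 Compound dilutions met 200 nM (final) KDM5BΔAP for 10 min at room temperature before substrate addition. The substrate mix held 12.5 µM H3K4me3 with cofactors 25 µM α-ketoglutarate and 50 µM Fe²⁺. NADH signal gain over 30 min defined activity.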
# * hit, by the source's call; i = inactive. Potency means the concentration at half of the fitted maximal effect.
SMILES,KDM5B inhibitor
Cc1cc(NC(=O)CN2CCN(C(=O)c3ccc(Br)cc3)CC2)no1,i
O=C1CC2(CCN(CC3CCCCC3)CC2)Oc2cc(Cl)ccc21,i
COc1ccccc1/C=N/O,i
Cc1cc(-c2ccc(N=Cc3sccc3C)c(C)c2)ccc1N=Cc1sccc1C,i
Cc1cccc(S(=O)(=O)N2CCCN(C)c3ccccc32)c1,i
CCN(CC)Cc1ccccc1CNC(=O)c1cc2cccc(OC)c2oc1=O,i
CC1(Cc2ccc3c(c2)OCO3)CCCN(C(=O)CCCn2ccnc2)C1 (stereo not drawn),i
CCCCc1ncc(-c2c(-c3ccccc3)ncn2CCCn2ccnc2)[nH]1,i
COC(=O)[C@@H]1Cc2c([nH]c3ccccc23)[C@H]2C[C@H](NCCc3cnc[nH]3)C[C@@H](c3ccccc3F)N21,i
CC(=O)Nc1ccc(NC(=O)c2nnn(-c3ccc4noc(-c5ccc(Cl)cc5)c4c3)c2C)cc1,i
O=C(Oc1cccc(OC(=O)c2ccc(Cl)cc2Cl)c1)c1ccc(Cl)cc1Cl,i
OCC1CCCCN1CCNc1nccc(-c2cccnc2)n1 (stereo not drawn),25µM*
CN(C)C[C@@H]1CN(C)C[C@H]1NC(=O)c1cc(F)ccc1F,i
COc1ccc(C2=NS(=O)(=O)N(C)C(C(=O)Nc3ccn(Cc4ccccc4C)n3)=C2)cc1,i
COCCN1CC2(CCCN(C(=O)c3ccc(C)n(C)c3=O)C2)CCC1=O (stereo not drawn),i
COc1ccccc1CNC(=O)Cc1csc2nc(-c3ccccc3)cn12,i
CC(NC(=O)/C=C/c1ccc(Br)cc1)C1CC2CCC1C2 (stereo not drawn),i
CN(Cc1cccnc1)Cc1nc(C2(O)CCN(CC3CCCCC3)CC2)cs1,i
O=C(CSc1ccccc1)Nc1ccc(N2CCOCC2)c(F)c1,i
O=C(C1CCCN1c1nc2ncccc2o1)N1CCN(c2ncccn2)CC1 (stereo not drawn),14µM*
O=C(NC1CCNCC1)c1cc(C2CC2)nc2onc(C3CCNC3)c12 (stereo not drawn),79µM*
Cc1ccc(-c2csc(NC(=O)C34CC5CC(CC(C5)C3)C4)n2)cc1,i
Cn1ccnc1C(=O)NCC1Cn2cccc2C(=O)N1Cc1ccccc1 (stereo not drawn),i
COCCN1Cc2ccc(Nc3ccc(OC)cc3)nc2C(C)(C(=O)Nc2ccccc2)C1 (stereo not drawn),32µM*
CCCCCCn1c(NCCO)nc2c1c(=O)n(C)c(=O)n2C,i
SMILES,KDM5B inhibitor
C=CCNC(=O)C1CCN(Cc2ccc(Cl)cc2)CC1,i
Cc1nc(-c2ccccc2)ncc1C(=O)O,i
Fc1ccc(CN2CCNc3cnc(-c4ccccc4)cc3C2)cc1F,35µM*
O=C1C(c2ccccc2)=S=C2C=Cc3ccccc3N12,i
CC1=C(C(=O)Nc2ccccc2)C(c2sccc2C)n2nc(-c3ccccc3)nc2N1 (stereo not drawn),i
O=C(Cn1ccn2nc(-c3ccccc3)c(CO)c2c1=O)NCc1ccc2c(c1)OCO2,32µM*
CCc1noc(-c2ccn3c(CNC(=O)c4cc(C)cc(C)c4)nnc3c2)n1,i
COC(=O)C(C)Oc1ccc2c(=O)c(-c3ccccc3OC)c(C(F)(F)F)oc2c1 (stereo not drawn),i
CCc1ccc(CNC(=O)C2CCN(c3cc(C(F)(F)F)ncn3)CC2)cc1,28µM*
CCCc1cc(CN(C)c2nc(CCN)nc3sc(C)c(C)c23)[nH]n1,22µM*
Cc1ccc(-c2nc(C(=O)NCc3ccc(F)cc3Cl)no2)cc1,i
Cc1ccccc1CN1CCC2(CC1)Cc1ccccc1CNC2=O,i
CCN(CC)C(=O)c1cn2ccnc(-c3ccc(C)cc3)c2n1,i
O=C1CSc2ccc(C(=O)NCCc3cccnc3)cc2N1,i
Cc1ccccc1CC(=O)N1CCCn2cc(-c3cccc(C#N)c3)nc21,22µM*
COCC(=O)NCc1nc(-c2cccc(F)c2)c(-c2ccccn2)[nH]1,i
CC1=C(C(=O)OCc2ccc(C)cc2)C(c2cc3c(cc2Br)OCO3)CC(=O)N1 (stereo not drawn),i
CCN1CCN(c2nc3c(c(=O)[nH]c(=O)n3C)n2CCSc2nc3ccccc3o2)CC1,i
CCc1ccc(NC(=O)Cn2c(=O)c(-c3noc(CC)n3)c3n(c2=O)CCCC3)cc1,i
O=S(=O)(c1ccc(Sc2nnnn2C2CCCC2)nc1)N1CCCC1,i
COc1ccc(-c2cc(C(=O)NCCC(=O)N3CCCC3)c3ccccc3n2)cc1OC,i
COc1cccc(S(=O)c2c(C)cc(C)cc2C)c1 (stereo not drawn),i
CC1=C[C@@H](CNCc2ccccc2)[C@H](C(C)C)C[C@H]1Cc1nc2c(C)cccc2[nH]1,i
CC(OC(=O)c1ccc2c(c1)NC(=O)CS2)C(=O)c1c[nH]c2ccccc12 (stereo not drawn),i
CC(C)(C)CN1CCNc2cc(Nc3cccnc3)ncc2C1,i
